From ChEMBL document CHEMBL3988442, “University of Dundee, Small-Polar-MMV Screening Library” (2021) come the findings set out here.

What all share (set-up): scale not given: direction of the effect not stated beside the values
Assay [1] addresses Protein translocase subunit SecA (Escherichia coli (strain K12)) (UniProt P10408). Kind of assay: Assay to Identify E. coli SecA ATPase Inhibitors. The class given is functional. The following applies: 30 µM.
The target of assay [2] is T1, Ubiquitin-activating enzyme e1, putative (Leishmania donovani (strain BPK282A1)) (UniProt E9BSI1).
T1 sequence (whole entry): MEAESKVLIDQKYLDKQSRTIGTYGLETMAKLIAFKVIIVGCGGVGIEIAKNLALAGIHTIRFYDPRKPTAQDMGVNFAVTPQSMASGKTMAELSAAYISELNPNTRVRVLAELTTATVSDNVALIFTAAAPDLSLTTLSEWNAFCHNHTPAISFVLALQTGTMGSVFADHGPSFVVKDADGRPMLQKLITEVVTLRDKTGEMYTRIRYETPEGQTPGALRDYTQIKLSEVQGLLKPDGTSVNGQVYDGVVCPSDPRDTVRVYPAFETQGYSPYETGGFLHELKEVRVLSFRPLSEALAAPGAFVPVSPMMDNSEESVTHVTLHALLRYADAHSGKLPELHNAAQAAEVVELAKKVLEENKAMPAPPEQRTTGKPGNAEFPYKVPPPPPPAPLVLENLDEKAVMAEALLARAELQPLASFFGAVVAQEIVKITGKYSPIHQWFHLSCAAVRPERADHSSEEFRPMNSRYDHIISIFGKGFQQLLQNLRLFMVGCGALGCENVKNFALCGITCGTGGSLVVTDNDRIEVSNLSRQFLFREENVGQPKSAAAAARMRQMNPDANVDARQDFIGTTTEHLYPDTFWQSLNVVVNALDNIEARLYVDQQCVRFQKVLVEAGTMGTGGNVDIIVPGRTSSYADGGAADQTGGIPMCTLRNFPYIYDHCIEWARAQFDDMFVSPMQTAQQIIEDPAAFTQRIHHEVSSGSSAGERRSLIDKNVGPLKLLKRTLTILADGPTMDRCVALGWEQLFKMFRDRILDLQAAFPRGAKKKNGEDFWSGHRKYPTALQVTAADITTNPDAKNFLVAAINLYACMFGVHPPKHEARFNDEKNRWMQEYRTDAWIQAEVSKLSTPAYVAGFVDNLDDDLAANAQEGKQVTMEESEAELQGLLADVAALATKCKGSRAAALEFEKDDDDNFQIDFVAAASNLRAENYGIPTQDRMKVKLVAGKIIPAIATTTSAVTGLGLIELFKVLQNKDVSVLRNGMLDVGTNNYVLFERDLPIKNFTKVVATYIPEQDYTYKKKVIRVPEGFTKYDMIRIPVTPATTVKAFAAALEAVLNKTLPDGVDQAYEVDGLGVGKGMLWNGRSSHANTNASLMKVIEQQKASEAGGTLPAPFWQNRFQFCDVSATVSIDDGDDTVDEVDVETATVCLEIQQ
The experiment in a line: Leishmania donovani Ubiquitin Activating Enzyme (LdE1). The class given is functional. The following applies: 30 µM.

Assay [3] has as its target AMP-activated protein kinase, AMPK (Homo sapiens) (UniProt P54646+O43741+P54619+Q9UGJ0+Q9Y478+Q13131+Q9UGI9). Kind of assay: AMP-dependent Kinase enzyme assay. An in vitro enzyme assay that detects ADP turnover that is directly proportional to AMPK activity. This uses naive AMPK that is activated during the assay with MK-8722. The following applies: 30 µM. The class given is functional.

The target of assay [4] is Sialic acid-binding Ig-like lectin 9 (Homo sapiens) (UniProt Q9Y336). Kind of assay: Hs-Siglec9 ALPHAscreen SOP 20170721. To be noted: 10 µM.
Assay [5] relates to Trypanosoma cruzi. The experiment in a line: Trypanosoma cruzi phosphomannomutase and mannose-1-phosphate guanylyltransferase assay. In kind it is functional. The following applies: 10 µM.
Assay [6] addresses T2, Arginase-2, mitochondrial (Homo sapiens) (UniProt P78540).
T2 sequence (whole entry): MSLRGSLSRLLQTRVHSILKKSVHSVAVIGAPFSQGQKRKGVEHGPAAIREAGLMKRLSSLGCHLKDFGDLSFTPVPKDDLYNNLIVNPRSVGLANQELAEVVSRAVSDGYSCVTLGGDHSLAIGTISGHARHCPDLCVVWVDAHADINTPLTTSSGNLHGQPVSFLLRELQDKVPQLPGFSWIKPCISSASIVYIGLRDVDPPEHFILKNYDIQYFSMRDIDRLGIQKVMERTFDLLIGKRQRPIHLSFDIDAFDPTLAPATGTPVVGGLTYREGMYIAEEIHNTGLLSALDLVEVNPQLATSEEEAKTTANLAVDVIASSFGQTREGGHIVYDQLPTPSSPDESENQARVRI
The experiment in a line: in vitro enzyme assay to detect the production of urea directly proportional to the activity of Arginase II. Further: in the data most compounds retested in dose-response had high values. The class given is functional. To be noted: 33.3 µM.

Assay [7] has as its target T3, Proteasome subunit beta (Trypanosoma cruzi) (UniProt O96673).
T3 sequence (whole entry): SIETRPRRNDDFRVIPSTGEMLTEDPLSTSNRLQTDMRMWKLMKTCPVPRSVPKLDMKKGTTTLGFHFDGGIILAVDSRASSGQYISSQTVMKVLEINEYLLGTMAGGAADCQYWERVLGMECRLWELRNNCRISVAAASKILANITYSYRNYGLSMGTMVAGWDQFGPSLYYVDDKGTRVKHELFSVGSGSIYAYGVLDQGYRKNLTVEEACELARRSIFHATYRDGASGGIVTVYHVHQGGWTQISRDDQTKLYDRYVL
Kind of assay: Trypanosoma cruzi proteasome chymotrypsin-like activity (TcProtChymo) assay. Further: in the data most compounds retested in dose-response had high values. The class given is functional. To be noted: 9.37 µM.

The species named for assay [8] is Homo sapiens. Kind of assay: To identify inhibition of the IFN signalling (Jak-Stat) pathway via expression of an eGFP reporter gene under the control of an IFN-stimulated response element (ISRE) containing MxA promoter. In kind it is functional. The following applies: 30 µM.
In assay [9] the target is T4, Tyrosyl-tRNA synthetase, putative (Trypanosoma cruzi (strain CL Brener)) (UniProt Q4DSP6).
T4 sequence (whole entry): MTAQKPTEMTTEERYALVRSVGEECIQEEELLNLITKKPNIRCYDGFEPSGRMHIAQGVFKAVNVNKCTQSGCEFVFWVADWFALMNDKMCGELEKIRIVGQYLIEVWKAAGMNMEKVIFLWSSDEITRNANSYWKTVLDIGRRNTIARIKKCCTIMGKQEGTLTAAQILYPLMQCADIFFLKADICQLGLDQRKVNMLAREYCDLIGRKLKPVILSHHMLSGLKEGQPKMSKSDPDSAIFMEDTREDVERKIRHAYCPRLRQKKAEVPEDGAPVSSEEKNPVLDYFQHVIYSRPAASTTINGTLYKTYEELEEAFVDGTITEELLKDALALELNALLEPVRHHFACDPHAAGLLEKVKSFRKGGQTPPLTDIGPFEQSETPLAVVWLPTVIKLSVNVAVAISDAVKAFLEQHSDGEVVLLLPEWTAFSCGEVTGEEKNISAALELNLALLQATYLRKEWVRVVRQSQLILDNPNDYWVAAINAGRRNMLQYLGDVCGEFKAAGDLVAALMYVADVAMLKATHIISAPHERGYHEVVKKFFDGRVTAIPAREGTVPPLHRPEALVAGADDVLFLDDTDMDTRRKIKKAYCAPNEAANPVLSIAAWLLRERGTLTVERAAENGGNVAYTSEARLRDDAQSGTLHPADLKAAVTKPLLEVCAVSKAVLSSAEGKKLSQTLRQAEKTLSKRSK
Kind of assay: Trypanosoma cruzi tyrosyl tRNA synthetase (TcYRS) _High Tyrosine SOP. Further: in the data most compounds retested in dose-response had high values. In kind it is functional. The following applies: 30 µM.

Assay [10] concerns the target T4, Tyrosyl-tRNA synthetase, putative (Trypanosoma cruzi (strain CL Brener)). The experiment in a line: Trypanosoma cruzi tyrosyl tRNA synthetase (TcYRS) SOP. The class given is functional. To be noted: 30 µM.
The target of assay [11] is Chromo domain-containing protein 1 (Saccharomyces cerevisiae (strain ATCC 204508 / S288c) (Baker's yeast)) (UniProt P32657). Kind of assay: ScCHD-1 Enzyme Inhibition Assay. Further: in the data most compounds retested in dose-response had high values. In kind it is functional. The following applies: 30 µM.

Each structure is given as a SMILES string. For some of these results: Results with a measured potency or affinity are listed apart.

Sialic acid-binding Ig-like lectin 9 (Homo sapiens), sequence (Q9Y336 whole entry): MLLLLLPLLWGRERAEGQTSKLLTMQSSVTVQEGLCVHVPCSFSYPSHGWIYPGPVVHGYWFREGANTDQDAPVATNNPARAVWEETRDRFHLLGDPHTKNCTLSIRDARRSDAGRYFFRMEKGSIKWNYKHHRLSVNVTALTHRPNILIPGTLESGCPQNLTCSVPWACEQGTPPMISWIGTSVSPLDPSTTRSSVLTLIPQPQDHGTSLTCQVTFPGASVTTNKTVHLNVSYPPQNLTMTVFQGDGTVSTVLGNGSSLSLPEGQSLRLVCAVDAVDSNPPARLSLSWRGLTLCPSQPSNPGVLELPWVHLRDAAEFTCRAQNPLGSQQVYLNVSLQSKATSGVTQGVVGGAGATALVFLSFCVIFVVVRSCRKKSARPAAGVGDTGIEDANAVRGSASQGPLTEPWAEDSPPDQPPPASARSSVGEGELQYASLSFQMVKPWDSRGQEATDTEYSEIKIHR
Chromo domain-containing protein 1 (Saccharomyces cerevisiae (strain ATCC 204508 / S288c) (Baker's yeast)), sequence (P32657 whole entry, the tested form may be a part): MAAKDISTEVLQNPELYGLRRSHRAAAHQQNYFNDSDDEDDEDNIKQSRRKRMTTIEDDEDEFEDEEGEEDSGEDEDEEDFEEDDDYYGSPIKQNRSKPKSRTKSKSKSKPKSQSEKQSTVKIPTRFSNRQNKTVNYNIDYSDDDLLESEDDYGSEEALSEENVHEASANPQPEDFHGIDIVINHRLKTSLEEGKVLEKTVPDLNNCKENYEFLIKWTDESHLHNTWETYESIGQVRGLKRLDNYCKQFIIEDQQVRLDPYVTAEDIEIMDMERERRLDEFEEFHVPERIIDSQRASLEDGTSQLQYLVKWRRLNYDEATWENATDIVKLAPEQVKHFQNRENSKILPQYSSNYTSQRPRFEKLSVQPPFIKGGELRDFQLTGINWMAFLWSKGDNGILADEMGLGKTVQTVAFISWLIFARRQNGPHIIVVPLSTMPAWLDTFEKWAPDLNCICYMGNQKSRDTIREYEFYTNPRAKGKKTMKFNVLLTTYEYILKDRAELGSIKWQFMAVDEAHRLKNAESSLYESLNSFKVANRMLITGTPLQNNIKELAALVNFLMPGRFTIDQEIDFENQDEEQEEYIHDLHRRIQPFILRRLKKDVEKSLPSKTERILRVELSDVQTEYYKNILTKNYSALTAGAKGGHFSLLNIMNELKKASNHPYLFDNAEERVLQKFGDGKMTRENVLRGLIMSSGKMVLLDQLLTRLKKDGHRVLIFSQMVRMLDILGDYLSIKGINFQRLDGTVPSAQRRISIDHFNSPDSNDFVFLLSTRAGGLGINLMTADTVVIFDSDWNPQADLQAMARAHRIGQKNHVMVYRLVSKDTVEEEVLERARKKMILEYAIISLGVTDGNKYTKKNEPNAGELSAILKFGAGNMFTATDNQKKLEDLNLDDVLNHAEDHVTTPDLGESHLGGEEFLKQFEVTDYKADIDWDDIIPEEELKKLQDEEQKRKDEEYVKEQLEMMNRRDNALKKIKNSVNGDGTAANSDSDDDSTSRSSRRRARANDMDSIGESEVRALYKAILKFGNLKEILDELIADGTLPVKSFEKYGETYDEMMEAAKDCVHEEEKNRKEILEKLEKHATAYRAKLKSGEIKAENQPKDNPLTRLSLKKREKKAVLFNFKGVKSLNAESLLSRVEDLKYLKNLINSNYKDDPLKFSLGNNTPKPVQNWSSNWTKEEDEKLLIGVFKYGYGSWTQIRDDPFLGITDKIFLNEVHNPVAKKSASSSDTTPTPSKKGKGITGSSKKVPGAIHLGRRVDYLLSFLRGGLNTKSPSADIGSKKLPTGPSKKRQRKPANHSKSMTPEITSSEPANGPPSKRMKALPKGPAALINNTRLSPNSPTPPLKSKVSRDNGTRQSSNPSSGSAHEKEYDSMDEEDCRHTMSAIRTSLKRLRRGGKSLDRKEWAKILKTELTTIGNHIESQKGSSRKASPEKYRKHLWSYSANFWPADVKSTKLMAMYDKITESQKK
Protein translocase subunit SecA (Escherichia coli (strain K12)), sequence (P10408 whole entry): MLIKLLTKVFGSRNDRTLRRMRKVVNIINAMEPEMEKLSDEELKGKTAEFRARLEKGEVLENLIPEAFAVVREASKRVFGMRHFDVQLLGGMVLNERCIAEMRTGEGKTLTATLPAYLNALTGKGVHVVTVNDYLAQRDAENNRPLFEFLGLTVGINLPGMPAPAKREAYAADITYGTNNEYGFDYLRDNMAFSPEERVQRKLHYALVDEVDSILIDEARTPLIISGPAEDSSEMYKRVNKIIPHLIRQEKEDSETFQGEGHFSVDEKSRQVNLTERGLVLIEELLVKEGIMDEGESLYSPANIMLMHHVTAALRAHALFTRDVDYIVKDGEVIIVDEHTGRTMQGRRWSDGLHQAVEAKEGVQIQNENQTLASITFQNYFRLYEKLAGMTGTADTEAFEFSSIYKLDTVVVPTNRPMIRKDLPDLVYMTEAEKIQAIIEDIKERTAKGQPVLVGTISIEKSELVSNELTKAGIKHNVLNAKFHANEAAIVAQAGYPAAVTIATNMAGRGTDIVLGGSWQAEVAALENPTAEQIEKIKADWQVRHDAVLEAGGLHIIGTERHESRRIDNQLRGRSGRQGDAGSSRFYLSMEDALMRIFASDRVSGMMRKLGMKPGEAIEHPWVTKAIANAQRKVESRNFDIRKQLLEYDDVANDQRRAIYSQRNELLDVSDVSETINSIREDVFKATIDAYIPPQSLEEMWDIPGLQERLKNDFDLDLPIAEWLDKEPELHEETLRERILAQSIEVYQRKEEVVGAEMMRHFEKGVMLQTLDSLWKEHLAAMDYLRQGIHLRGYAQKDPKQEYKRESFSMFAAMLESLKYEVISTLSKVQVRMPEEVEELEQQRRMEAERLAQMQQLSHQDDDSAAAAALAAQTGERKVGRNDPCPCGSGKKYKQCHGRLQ

`CCn1cc(NC(=O)NCC(O)c2ccccc2)cn1` (stereo not drawn): the Percent Effect was -2.26% in [1]; 12.7% in assay [2]; -8.7% in [3]; 13.4% in [4]; -1.98% in assay [5]; 1.52% in assay [6]. Further, the Percent Effect in assay [7] is 3.19%; in [8] it was -8.48%; in [9] it was 1.48%; in assay [10] it was 13.9%; in [11], -3.66%.
For `CC(C)c1nc(CC(=O)Nc2nc(CN3CCCCCC3)cs2)cs1`, the Percent Effect in assay [1] was -2.6%; in [2] it was -15.6%; in assay [3] it was -8.27%; in assay [4], -10.6%; in assay [5] it was 13.8%; in assay [6] it was -4.84%. In addition, the Percent Effect in assay [7] was 4.61%; in assay [8], 1.12%; in assay [9], 10.5%; in assay [10] it was 23.5%; in [11], -15.2%.
Take `O=C(C1CCC1)N1CCC2(COCc3cnc(N4CCOCC4)nc32)C1` (stereo not drawn): the Percent Effect was 2.09% in [1]; 13.3% in assay [2]; -2.58% in assay [3]; -6.19% in assay [4]; 0.772% in [5]; -59.7% in assay [6]. Moreover, the Percent Effect in [7] was 9.23%; in [8] it was -2.75%; in assay [9], 2.08%; in assay [10] it was 12.5%; in [11] it was -9.27%.
Regarding `Cc1ccc2c(n1)N(CCn1cccn1)CCN(C(=O)CC1CC1)C2`, the Percent Effect in assay [1] was -3.68%; in [2], 5.41%; in assay [3], -9.57%; in assay [4], 3.09%; in assay [5], -4.4%; in assay [6], 1.74%. For the same molecule, the Percent Effect in assay [7] is 10.6%; in assay [8], 10.3%; in assay [9], -5.38%; in [10], 11.1%; in assay [11], -7.62%.
`Cn1cc(CN2CC[C@@H]3[C@@H](CCC(=O)N3CCc3c[nH]cn3)C2)cn1`: the Percent Effect in assay [1] is -4.59%; in assay [2], 5.48%; in [3] it was -4.95%; in [4], 7.16%; in [5] it was 7.14%; in [6] it was -4.79%. In addition, the Percent Effect in assay [7] was 5.05%; in [8] it was -5.47%; in [9], 1.04%; in [10], 6.17%; in assay [11], -0.897%.
`CCC(=O)N1Cc2nccn2CC(CN(C)Cc2cccnc2)C1` (stereo not drawn): the Percent Effect was -1.64% in assay [1]; 13.3% in assay [2]; 10.6% in assay [3]; -7.3% in assay [4]; -4.72% in assay [5]; 1.17% in [6]. The Percent Effect in assay [7] was 7.49%; in assay [8] it was -7.96%; in [9] it was 4.25%; in assay [10] it was 8.97%; in assay [11], -6.9%.
For `N#Cc1cccnc1NCCNC(=O)N1CCCC(C(F)(F)F)C1` (stereo not drawn), the Percent Effect in assay [1] was -0.35%; in assay [2] it was 10.8%; in [3], -2.73%; in assay [4] it was 11.1%; in [5], 4.83%; in assay [6] it was 13.3%. For the same molecule, the Percent Effect is 19% in assay [7]; 23.4% in [8]; 4.76% in [9]; 19.5% in [10]; -4.05% in assay [11].
As to `CCS(=O)(=O)N1CCC2(CCCN(Cc3cc(OC)ccc3F)C2)C1` (stereo not drawn), the Percent Effect is -4.17% in [1]; 6.94% in assay [2]; -5.98% in assay [3]; -4.29% in [4]; -2.23% in assay [5]; 0.883% in assay [6]. Further, the Percent Effect in [7] was 14.6%; in assay [8] it was 16.9%; in [9], 6.32%; in assay [10], 7.69%; in assay [11], -4.39%.
